PubChem BioAssay (EPA / NIEHS)
Results filed as inconclusive are left out. Calls of active or inactive are those of the source. How the source made its calls: active means hit-call score of the fitted dose curve at least 0.9, where 1 is the maximum; inconclusive means response in the unintended direction; inactive means score below 0.9.

Columns and labels:
[1] = TOX21_p53_BLA_p2_viability: Viability Assessment in the Tox21 HCT-116 p53 Agonism Beta-lactamase Assay, Phase 2 (AID 2283591);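 further: compound exposure lasted 16 h at 37 °C; actives lower the ATP signal meaning cytotoxicity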
In short: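 HCT-116 p53-bla cells (4000/well) rested 5 h at 37C, then received compounds in DMSO (217-fold dilution) for 16 h at 37C, 5% CO2. After the CCF4 read, CellTiter-Glo was added; ATP luminescence was read after 30 min at room temperature.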

[2] = target: Cellular tumor antigen p53 (Homo sapiens) (UniProt P04637); assay: TOX21_p53_BLA_p2_ratio: Tox21 HCT-116 p53 Agonism Beta-lactamase Assay, Ratio, Phase 2 (AID 2283592)
Sequence of Cellular tumor antigen p53 (Homo sapiens) (P04637 whole entry, looked up): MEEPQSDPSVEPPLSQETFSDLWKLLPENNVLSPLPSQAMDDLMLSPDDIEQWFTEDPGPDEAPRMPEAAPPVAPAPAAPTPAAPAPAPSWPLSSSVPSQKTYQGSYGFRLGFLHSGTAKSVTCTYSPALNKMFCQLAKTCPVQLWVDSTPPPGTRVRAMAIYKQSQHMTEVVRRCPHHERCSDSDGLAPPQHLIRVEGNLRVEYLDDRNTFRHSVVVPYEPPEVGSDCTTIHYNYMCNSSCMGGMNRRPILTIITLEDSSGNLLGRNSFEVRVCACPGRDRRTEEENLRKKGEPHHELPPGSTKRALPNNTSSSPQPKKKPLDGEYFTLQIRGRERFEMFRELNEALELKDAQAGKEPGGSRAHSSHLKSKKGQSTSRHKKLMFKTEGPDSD
In short: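 DMSO-normalized, positive-direction endpoint derived from the 460 nm/530 nm FRET ratio in HCT116 p53 beta-lactamase reporter cells exposed 16 h at 37C and loaded with CCF4-AM for 2 h.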

[3] = TOX21_p53_BLA_p3_viability: Viability Assessment in the Tox21 HCT-116 p53 Agonism Beta-lactamase Assay, Phase 3 (AID 2283593);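 further: cells exposed to compound for 16 h before reading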
In short: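 HCT-116 cells (4000/well) rested 5 h at 37C, then got DMSO compounds by pin tool (217-fold dilution) for 16 h at 37C, 5% CO2. After the bla read, CellTiter-Glo was added and luminescence read at 30 min, room temperature.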

[4] = target: Cellular tumor antigen p53 (Homo sapiens) (UniProt P04637); assay: TOX21_p53_BLA_p3_ratio: Tox21 HCT-116 p53 Agonism Beta-lactamase Assay, Ratio, Phase 3 (AID 2283596)
In short: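 Cells were seeded at 4000/well, rested 5 h at 37C, then dosed with DMSO compound solutions (217-fold dilution) for 16 h. CCF4-AM substrate was loaded for 2 h at room temperature, and the 460/530 nm emission ratio was fitted for gain of signal versus DMSO.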

[5] = target: Cellular tumor antigen p53 (Homo sapiens) (UniProt P04637); assay: TOX21_p53_BLA_p5_ratio: Tox21 HCT-116 p53 Agonism Beta-lactamase Assay, Ratio, Phase 5 (AID 2283599)
In short: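 HCT-116 cells carrying a p53-inducible beta-lactamase reporter were seeded at 4000 cells/well and dosed after 5 h with compound in DMSO (217-fold dilution). After 16 h at 37C, CCF4-AM substrate was added for 2 h, and the 460/530 nm emission ratio was scored as gain-of-signal versus DMSO.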

[6] = TOX21_p53_BLA_p5_viability: Viability Assessment in the Tox21 HCT-116 p53 Agonism Beta-lactamase Assay, Phase 5 (AID 2283600)
In short: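 Here cell health was gauged by ATP levels in wells holding 4000 cells, each treated 16 h with DMSO-delivered compounds at 217-fold dilution; reduced luminescence marked toxicity.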

With `CCCCCCCCCCCCCCNCCO` as the compound, how does the outcome [1] read?
Its outcome is “inactive”.

And the outcome [2]?
The outcome was “inactive”.

And the outcome [3]?
Its outcome is “inactive”.

What about the outcome [4] of the same compound?
The outcome was “inactive”.

What about the outcome [5] of the same compound?
Its outcome is “inactive”.

What about the outcome [6] of the same compound?
The outcome was “inactive”.

Which outcome [1] does the source give for `Cc1ccccc1C#N` here?
The outcome was “inactive”.

What about the outcome [2] of the same compound?
The outcome was “inactive”.

And the outcome [3]?
The outcome was “inactive”.

And the outcome [4]?
Its outcome is “inactive”.

And the outcome [5]?
Its outcome is “inactive”.

With `N/C(=N\N=Cc1ccc(Cl)cc1)NN=Cc1ccc(Cl)cc1` as the compound, how does the outcome [1] read?
Its outcome is “inactive”.

What about the outcome [2] of the same compound?
Its outcome is “inactive”.

What about the AC50 [3] of the same compound?
Its AC50 is 42.7 µM (active).

What about the AC50 [4] of the same compound?
The AC50 was 37.6 µM (active).

And the outcome [5]?
The outcome was “inactive”.

What about the outcome [6] of the same compound?
The outcome was “inactive”.
